Assay outcomes deposited in PubChem by National Center for Advancing Translational Sciences (NCATS).
DT40 TDP1 CPT: DT40-hTDP1 cell growth loss with CPT; Potency, µM (highest dose often 46.2 µM), inactives show at the top dose activity change, negative = growth inhibition, actives largely listed as inhibitors; 420,000 compounds, 12% hits; chicken DT40 Tdp1-/-;hTDP1 cells + 20 nM CPT, ATP luminescence, 48 h; AID 686979; also: potency is read from the fitted curve at half-maximal effect; nearly all actives have a fitted effect of over 55% in size
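Cell growth measured by CellTiter-Glo luminescence after a minimum 48 h, 37 C compound exposure with 20 nM CPT in Tdp1-knockout DT40 cells stably expressing hTDP1, seeded 400/well; qHTS titration format.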
IL-1B inflam inh: blocks inflammasome-driven IL-1 beta release | THP-1 LPS/ATP IL-1B secretion, AlphaLISA, 16 h; active compounds read low | activity change, % at 57.5 µM | 360,000 compounds, 4.7% hits; in the data active = activity change below about -50%; inconclusive = mostly about -30% to -49%
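THP-1 cells pretreated 1 hr with compounds (up to 57.5 uM final), then stimulated with LPS (250 ng/mL final) plus ATP (1.25 mM final); secreted IL-1B measured by AlphaLISA after 16 hr, decreased signal indicating inhibition.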
ELG1 DNA repair: ELG1-dependent DNA repair inhibition; HEK293T ELG1-luciferase reporter, luminescence, 16 h; DNA damage induced by 5-fluorouridine; 330,000 compounds, 2.3% hits; Potency, µM (highest dose often 46.1 µM), without a hit: at the highest dose activity change, negative = inhibition, actives largely listed as inhibitors; AID 504467; also: potency is read from the fitted curve at half-maximal effect; nearly all actives have a fitted effect of over 55% in size
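5-Fluorouridine DNA damage + compound/DMSO, 2,000 cells/well, 16 h, 37 °C/5% CO2. ONE-Glo, 30 min RT, luminescence. Readout = decrease in reporter signal.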
RORg inh: blocks mouse ROR gamma transcriptional activity. P51450. Drosophila S2 Gal4-RORgamma UAS-luciferase reporter, 20 h. Potency, µM (titrated, usually from 53.6 µM), for inactives: top-dose activity change, negative = inhibition, actives largely listed as inhibitors. 310,000 compounds, 5.4% hits. AID 2551; also: potency is read from the fitted curve at half-maximal effect; nearly all actives have a fitted effect of over 60% in size
Target sequence (P51450 whole entry, looked up, the tested form may be a part): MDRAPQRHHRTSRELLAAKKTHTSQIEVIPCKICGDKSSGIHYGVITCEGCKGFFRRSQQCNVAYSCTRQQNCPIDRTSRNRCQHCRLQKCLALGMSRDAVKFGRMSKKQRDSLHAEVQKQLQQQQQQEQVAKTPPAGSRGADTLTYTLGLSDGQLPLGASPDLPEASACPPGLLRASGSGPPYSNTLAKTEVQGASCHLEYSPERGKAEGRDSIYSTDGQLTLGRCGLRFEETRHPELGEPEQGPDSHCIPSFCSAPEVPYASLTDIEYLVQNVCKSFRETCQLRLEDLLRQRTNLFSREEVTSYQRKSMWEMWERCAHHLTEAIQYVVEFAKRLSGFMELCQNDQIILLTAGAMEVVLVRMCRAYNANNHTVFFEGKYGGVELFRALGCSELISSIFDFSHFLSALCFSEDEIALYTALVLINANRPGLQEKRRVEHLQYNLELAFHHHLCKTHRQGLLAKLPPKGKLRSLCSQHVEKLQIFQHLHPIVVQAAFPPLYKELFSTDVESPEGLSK
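Luminescence from a UAS-regulated Photinus luciferase reporter in stably transfected Drosophila Schneider cells is measured; decreased signal marks ROR gamma inhibition. Fusion expression is induced by 700 uM copper sulfate for 20 hr.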
TDP1 cell noCPT: qHTS for Inhibitors of human tyrosyl-DNA phosphodiesterase 1 (TDP1): qHTS in cells in absence of CPT; DT40 Tdp1-/- hTDP1 cells, no CPT, ATP luminescence, 48 h; Potency, µM (titrated, usually from 46.2 µM), without a hit: at the highest dose activity change, negative = growth inhibition, usual class: inhibitors; 420,000 compounds, 15% hits; AID 686978, 2013; also: potency is read from the fitted curve at half-maximal effect; nearly all actives have a fitted effect of over 55% in size
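DT40 Tdp1-/-;hTDP1 cells, no CPT (DMSO vehicle only), 400 cells/well; compounds pin-transferred; ≥48 hr, 37 °C; CellTiter-Glo 30 min RT dark, luminescence read.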
VP16 counter: Gal4-VP16 reporter inhibition counter-screen | 310,000 compounds, 3.5% hits | Drosophila S2 Gal4-VP16 UAS-luciferase, luminescence, 20 h | Potency, µM (series often up to 53.6 µM), without a hit: top-dose activity, negative = inhibition, hits mostly inhibitors;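 also: Gal4-VP16 expression switched on by copper sulfate through the metallothionein promoter; potency is read from the fitted curve at half-maximal effect; nearly all actives have a fitted effect of over 50% in size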
ELG1 FLuc counter: luciferase inhibition in cell-free luciferin readout for ELG1 hits | shares compounds with ELG1 DNA repair | cell-free firefly luciferase luminescence counter-screen, ViewLux | Potency, µM (highest dose often 46.1 µM), for the others: top-dose activity change, negative = inhibition, hits mostly inhibitors | 350 compounds, 3% hits; also: potency is read from the fitted curve at half-maximal effect
ELG1-Luc inh: confirmation of human ELG1-dependent DNA repair inhibitors; HEK293T ELG1-luciferase levels, luminescence; cells co-treated with 5-fluorouridine; shares compounds with ELG1 DNA repair; 670 compounds, 68% hits; Potency, µM (top dose mostly 46.1 µM), for the others: at the highest dose activity change, negative = inhibition, hits mostly inhibitors; also: potency is read from the fitted curve at half-maximal effect; nearly all actives have a fitted effect of over 55% in size
ELG1-Luc MMS: confirmation of human ELG1 repair inhibitors, MMS stimulated; shares compounds with ELG1 DNA repair; Potency, µM (doses to about 46.1 µM), without a hit: at the highest dose activity change, negative = inhibition, usual class: inhibitors; HEK293T luciferase-tagged ELG1 level, MMS stimulated; AID 624249; 670 compounds, 53% hits; also: potency is read from the fitted curve at half-maximal effect; nearly all actives have a fitted effect of over 60% in size
ELG1 5-FU: confirmation of ELG1 repair inhibitors: viability with 5FU; Potency, µM (highest dose often 46.1 µM), for inactives: at the top dose activity change, negative = viability loss, actives largely listed as cytotoxic; shares compounds with ELG1 DNA repair; AID 624250; 670 tested, under 10 active; cell viability with 5-FU, ELG1-dependent repair;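 also: ELG1-luc HEK293T cells cotreated with 5-fluorouridine at 10 µM final; potency is read from the fitted curve at half-maximal effect; viability measured 16 h after compound addition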
ELG1 MMS viab: confirmation of ELG1 repair inhibitors: viability with MMS | shares compounds with ELG1 DNA repair | Cell viability with MMS, ELG1-dependent DNA repair | 670 compounds, 33% hits | Potency, µM (series often up to 46.1 µM), for inactives: at the top dose activity change, negative = viability loss, hits mostly cytotoxic;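 also: ELG1-luc HEK293T cells co-treated with 10 µM MMS; potency is read from the fitted curve at half-maximal effect; viability read 16 h after compound addition; nearly all actives have a fitted effect of over 60% in size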
ELG1 unstim viab: counter-screen for ELG1 repair inhibitors: unstimulated cell viability; AID 624252; cell viability counter-screen, unstimulated, luminescence; Potency, µM (top dose mostly 45.9 µM), for the others: top-dose activity change, negative = loss of viability, hits mostly cytotoxic; shares compounds with ELG1 DNA repair; 900 compounds, 8% hits;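 also: potency is read from the fitted curve at half-maximal effect; compound exposure lasted 16 hours before reading; nearly all actives have a fitted effect of over 55% in size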
FLuc enzyme: inhibits purified firefly luciferase, counter-screen for ELG1 hits; shares compounds with ELG1 DNA repair; purified firefly luciferase, luminescence counter-screen; Potency, µM (titrated, usually from 57.5 µM), without a hit: at the highest dose activity, negative = inhibition, hits mostly inhibitors; 350 compounds, 10% hits; AID 624253; also: potency is read from the fitted curve at half-maximal effect
Numbers without * were called inactive; ? = inconclusive; nt = not tested or not shown. In the library only some 21% were active in any assay of this set; here they are far more common. Unless noted, calls follow the shape of the dose curve; as a rule, active = well fitted curve in the direction sought with a large enough effect; inconclusive = small, poorly fitted or top-dose-only effect, or another doubt; inactive = no such curve, though single readings can be large; an effect the other way counts as inactive or inconclusive. % is scaled to controls: 0 for no effect and ±100 for the full control effect.

SMILES | DT40 TDP1 CPT | IL-1B inflam inh | ELG1 DNA repair | RORg inh | TDP1 cell noCPT | VP16 counter | ELG1-Luc inh | ELG1-Luc MMS | ELG1 5-FU | ELG1 MMS viab | ELG1 unstim viab | others
O=C1c2cccc(OCc3ccc(F)cc3)c2CCN1Cc1ccc(F)cc1 | ? | -68* | 4.1µM* | ? | 12µM* | ? | 13µM* | 3.5µM* | -5% | 3.1µM* | ?
O=C(O)c1cccc(Nc2nc(N3CCOCC3)nc(N3CCOCC3)n2)c1 | ? | -1 | -1% | -17% | -18% | 7% | 0% | 23% | -1% | -4% | -7% | ELG1 FLuc counter=21%;FLuc enzyme=-9%
COc1ccc(-c2nn(-c3ccccc3)cc2C(=O)NCC(c2cccs2)N2CCOCC2)cc1 (configuration not stated) | ? | -15 | 4.6µM* | nt | ? | nt | 14µM* | -1% | ? | 9% | -14%
CCn1cc(C(=O)NCCCN2CCCC2)c(=O)c2cc(S(=O)(=O)N3CCc4ccccc4C3)ccc21 | ? | -29 | 10% | -14% | ? | -5% | nt | nt | nt | nt | nt
CCc1ccc(C2c3[nH]c4ccccc4c3CCN2C(=O)c2cc(C)nn2C)cc1 (configuration not stated) | ? | 0 | ? | 19% | ? | -9% | 11µM* | 20µM* | ? | ? | ?
CCOC(=O)Cn1c(C2CC(=O)N(c3ccc(C)cc3)C2)nc2ccccc21 (configuration not stated) | -4% | nt | nt | nt | -25% | nt | nt | nt | nt | nt | nt
Cn1c(=O)c2c(nc(CN3CCc4ccccc4C3)n2Cc2ccccc2F)n(C)c1=O | 8.2µM* | -63* | ? | -2% | 6.5µM* | -1% | 8.9µM* | -28% | ? | 9% | -15%
Cn1c(=O)c2c(nc(Oc3ccc4ccccc4c3)n2C)n(C)c1=O | ? | -2 | 4.1µM* | 18% | ? | 2% | 8.9µM* | 13µM* | ? | ? | -4%
O=C(C[n+]1ccccc1)c1ccc(Cl)cc1 | 2% | 3 | 3% | 26% | -4% | 5% | nt | nt | nt | nt | nt
O=C1CCCC(=NNC(=O)c2cc3ccccc3cc2O)C1 | -6% | 0 | ? | nt | -22% | nt | nt | nt | nt | nt | -14%
CC(=O)Oc1ccc2c(C)c(CC(=O)N3CCN(C(=O)C4COc5ccccc5O4)CC3)c(=O)oc2c1C (configuration not stated) | ? | -25 | ? | 24% | -29% | -6% | 2.5µM* | ? | ? | ? | ? | ELG1 FLuc counter=-4%;FLuc enzyme=-7%
O=C(Nc1ccc(Cn2cccn2)cc1)c1ccc(COc2ccc(Br)cc2)cc1 | -19% | 13 | 2% | 23% | -19% | 15% | nt | nt | nt | nt | nt
CN(C)CC(=O)N1c2ccccc2Sc2ccc(Cl)cc21 | -20% | -12 | -2% | -1% | -15% | -12% | nt | nt | nt | nt | nt
Cc1ccc(C(=O)/C=C2\NCCNC2=O)cc1 | -11% | -6 | ? | ? | -10% | 3% | nt | nt | nt | nt | nt
Cc1nc2ccccc2c(=O)n1CCCO | -18% | -12 | -1% | 7% | -5% | 5% | nt | nt | nt | nt | nt
COc1cccc(CC(NC(C)=O)C(=O)NC2CCN(c3nc(C)cc(C)c3C#N)CC2)c1OC (configuration not stated) | -17% | -9 | 2.8µM* | -16% | ? | 13% | 7.9µM* | 2% | ? | 3% | -4%
CCOc1ccccc1N1CCN(C/C=C/c2ccc(N(C)C)cc2)CC1 | ? | -13 | -15% | -9% | ? | -1% | nt | nt | nt | nt | nt
O=[N+]([O-])c1cccc(-c2cn3ccccc3n2)c1 | ? | -7 | -6% | 22% | ? | 3% | nt | nt | nt | nt | nt
O=C(CSc1nc2ccc(Nc3nc(N4CCOCC4)nc(N4CCOCC4)n3)cc2s1)Nc1ccccc1Cl | 21µM* | 0 | 2.9µM* | ? | ? | ? | 4µM* | -13% | ? | 0% | -7% | ELG1 FLuc counter=?;FLuc enzyme=-1%
CN(C)c1ccc(/C=C2\C=Cc3ccccc32)c(F)c1 | ? | nt | nt | nt | ? | nt | nt | nt | nt | nt | -4%
COc1ccc(CNC(=O)CCSc2nc(-c3ccc4c(c3)OCO4)cc(C(F)(F)F)n2)cc1 | -20% | -12 | 3.3µM* | ? | ? | ? | 7.9µM* | 2% | ? | -3% | 0%
CCN(CC)C(=O)Cn1cc(SCC(=O)Nc2ccccc2C)c2ccccc21 | -7% | nt | nt | nt | -9% | nt | nt | nt | nt | nt | nt
COc1ccc(-n2c(C)c(C(C)=O)c3cc(OC(C)=O)ccc32)cc1 | 5.2µM* | 35 | 0.82µM* | -25% | 7.3µM* | -12% | 0.63µM* | ? | 15% | 9% | -8% | ELG1 FLuc counter=-18%;FLuc enzyme=-2%
